The full ranking holds about 9,900 sequences; the median of “r (bound/input frequency ratio)” is about 0.7, and the highest 2% start at about 6.5. The list comes from a sample in which the highest values are over-represented; it also holds similar and randomly drawn sequences.
B1: ENSMUSG00000061578.90|Ksr2|236:240 (ssRNA)
RNA: GGGAGUUCUACAGUCCGACGAUCGCUUCGAUAUCCGCAUGCUAUCUGAUUUUAGAGGUCCCAUUCCAAGAUGGAAGUCACCGGUUGCCGCUGAGCACACAAUUCUGAAGGACAGUAGGCAGUCCUGCAGGUCUUUUUUAGCACAGGGCCUCUCUGGGGACCAGUCCCUGGCCUUCACCCUUCUCCCAUUUUGUAAGAACACUGUUCUAACUCACCUCAUGCCCACGCUACCCUGGGCAACUGGAGAACACCAUAGCGUUUCAGCUGAUGUGACAUUUGCACACACCUUUACCAGUUCACCAUCCUCUUGCGGUCGCACUAGUGUGGAAUUCUCGGGUGUCAAGG
B2: ENSMUSG00000090935.515|Synj2bp (ssRNA)
RNA: GGGAGUUCUACAGUCCGACGAUCGCUUCGAUAUCCGCAUGCUAUGGAGGCCCAGUGUCUGCUACCCUUCUUGUAUCUGAUGGCAUGGGUAACAGCUCUGCCAUGGGCCUGCUUACUUCUAGUAUUCACCUCAGGGCUUGGAAAUUGGUUUUGAAAGGCUUUUAGACAUAGAAAGUAAAACUAAUGGCAAGGAGGAUAAAACACUGUUGUGUGUUGUAUUGUUGAUCUAAAUAAAAAAUAUCAUUGGUAGAAGUUUUACUUUGGUUGAUAAGGAUUCUGAUAACAUUUGGGUCUCCUUAGGAAACUCUUGCGGUCGCACUAGUGUGGAAUUCUCGGGUGUCAAGG
B3: ENSMUSG00000031028.314|Tub|85:89 (ssRNA)
RNA: GGGAGUUCUACAGUCCGACGAUCGCUUCGAUAUCCGCAUGCUAUUUCUAGAGGGCAGUAGGACUUCCAUGCUGGGGCUGGCCUAUCUCCUGAUGAAAGAUUACAGUGCCAUCUCCUUCCCAUAGUUCACACACUGCCCUCCCUCCCUGACUUUAUAGGGAGAAAUCUCCUGACAUUAGAGGUGAUAGAAACCAGAGCUUUAGUCUAGUCAGGCUGUUUCUCUGGGUUGACAAGUUUAAGGUUGAACAGGCUGAUUUCUGGAAUCUCAUGAGUGGAGGGGACCCUGGUGGUUAAGAGCGGAACUCUCUUGCGGUCGCACUAGUGUGGAAUUCUCGGGUGUCAAGG
B4: ENSMUSG00000029636.403|Wasf3 (ssRNA)
RNA: GGGAGUUCUACAGUCCGACGAUCGCUUCGAUAUCCGCAUGCUAAUGUGUAUUGUAGCUGAGUUUCAGAUACGGUAUUUUCUCAUAGUGUAAACUCAGGCAGAUGAAUAGCUGGAGAGUGGGUGGAUGGAUGGGUGAGUAUAUGGGUAGAUAAAUGGAUGAGUGGAUGGGUGGGUUAGGUGGGUAAGUAGCUAGGUGGAUGGGUGGGUGGAUACAUGGAUGAGUGGAUGGGUGGAUUGGUGGGUGAGUGGAUAGGUGAAUGGAUGAUAGGUGGUGGAUGGUUGAGUGGGUGGAUUCAUGAUGGACUCUUGCGGUCGCACUAGUGUGGAAUUCUCGGGUGUCAAGG
B5: ENSMUSG00000029636.393|Wasf3|62:66 (ssRNA)
RNA: GGGAGUUCUACAGUCCGACGAUCGCUUCGAUAUCCGCAUGCUAAUGCUUAUACUUAAUCUACAGAUCGCAAGGUUGUUUUAUAUUAUCCCCUUAUAGUGUUCCAACACAAUUGUAGCUGAGUUUCAGAUACGGUAUUUUCUCAUAGUGUAAACUCAGGCAGAUGAAUAGCUGGAGAGUGGGUGGAUGGAUGGGUGAGUAUAUGGGUAGAUAAAUGGAUGAGUGGAUGGGUGGGUUAGGUGGGUAAGUAGCUAGGUGGAUGGGUGGGUGGAUACAUGGAUGAGUGGAUGGGUGGAUUGGUGGGUCUCUUGCGGUCGCACUAGUGUGGAAUUCUCGGGUGUCAAGG
B6: ENSMUSG00000029636.410|Wasf3 (ssRNA)
RNA: GGGAGUUCUACAGUCCGACGAUCGCUUCGAUAUCCGCAUGCUAGUGUAAACUCAGGCAGAUGAAUAGCUGGAGAGUGGGUGGAUGGAUGGGUGAGUAUAUGGGUAGAUAAAUGGAUGAGUGGAUGGGUGGGUUAGGUGGGUAAGUAGCUAGGUGGAUGGGUGGGUGGAUACAUGGAUGAGUGGAUGGGUGGAUUGGUGGGUGAGUGGAUAGGUGAAUGGAUGAUAGGUGGUGGAUGGUUGAGUGGGUGGAUUCAUGAUGGAUGGAUGGAUGGAUGGAUGGAUGGAUGGAUGGAUGAGUGGAUGCUCUUGCGGUCGCACUAGUGUGGAAUUCUCGGGUGUCAAGG
B7: ENSMUSG00000029636.392|Wasf3|68:72 (ssRNA)
RNA: GGGAGUUCUACAGUCCGACGAUCGCUUCGAUAUCCGCAUGCUACAUUUCAUGCUUAUACUUAAUCUACAGAUCGCAAGGUUGUUUUAUAUUAUCCCCUUAUAGUGUUCCAACACAAUUGUAGCUGAGUUUCAGAUACGGUAUUUUCUCAUAGUGUAAACUCAGGCAGAUGAAUAGCUGGAGAGUGGGUGGAUGGAUGGGUGAGUAUAUGGGUAGAUAAAUGGAUGAGUGGAUGGGUGGGUUAGGUGGGUAAGUAGCUAGGUGGAUGGGUGGGUGGAUACAUGGAUGAGUGGAUGGGUGGAUUGCUCUUGCGGUCGCACUAGUGUGGAAUUCUCGGGUGUCAAGG
B8: ENSMUSG00000029636.416|Wasf3 (ssRNA)
RNA: GGGAGUUCUACAGUCCGACGAUCGCUUCGAUAUCCGCAUGCUAUGGAUGGAUGGGUGAGUAUAUGGGUAGAUAAAUGGAUGAGUGGAUGGGUGGGUUAGGUGGGUAAGUAGCUAGGUGGAUGGGUGGGUGGAUACAUGGAUGAGUGGAUGGGUGGAUUGGUGGGUGAGUGGAUAGGUGAAUGGAUGAUAGGUGGUGGAUGGUUGAGUGGGUGGAUUCAUGAUGGAUGGAUGGAUGGAUGGAUGGAUGGAUGGAUGGAUGAGUGGAUGGAUAAUAGGUUGAUGGGUGGAUAGGUAGAUGAGUGACUCUUGCGGUCGCACUAGUGUGGAAUUCUCGGGUGUCAAGG
B9: ENSMUSG00000029636.411|Wasf3 (ssRNA)
RNA: GGGAGUUCUACAGUCCGACGAUCGCUUCGAUAUCCGCAUGCUAACUCAGGCAGAUGAAUAGCUGGAGAGUGGGUGGAUGGAUGGGUGAGUAUAUGGGUAGAUAAAUGGAUGAGUGGAUGGGUGGGUUAGGUGGGUAAGUAGCUAGGUGGAUGGGUGGGUGGAUACAUGGAUGAGUGGAUGGGUGGAUUGGUGGGUGAGUGGAUAGGUGAAUGGAUGAUAGGUGGUGGAUGGUUGAGUGGGUGGAUUCAUGAUGGAUGGAUGGAUGGAUGGAUGGAUGGAUGGAUGGAUGAGUGGAUGGAUAAUCUCUUGCGGUCGCACUAGUGUGGAAUUCUCGGGUGUCAAGG
B10: ENSMUSG00000029636.415|Wasf3 (ssRNA)
RNA: GGGAGUUCUACAGUCCGACGAUCGCUUCGAUAUCCGCAUGCUAAGUGGGUGGAUGGAUGGGUGAGUAUAUGGGUAGAUAAAUGGAUGAGUGGAUGGGUGGGUUAGGUGGGUAAGUAGCUAGGUGGAUGGGUGGGUGGAUACAUGGAUGAGUGGAUGGGUGGAUUGGUGGGUGAGUGGAUAGGUGAAUGGAUGAUAGGUGGUGGAUGGUUGAGUGGGUGGAUUCAUGAUGGAUGGAUGGAUGGAUGGAUGGAUGGAUGGAUGGAUGAGUGGAUGGAUAAUAGGUUGAUGGGUGGAUAGGUAGAUCUCUUGCGGUCGCACUAGUGUGGAAUUCUCGGGUGUCAAGG
B11: ENSMUSG00000029636.401|Wasf3|14:18 (ssRNA)
RNA: GGGAGUUCUACAGUCCGACGAUCGCUUCGAUAUCCGCAUGCUAUUAUAGUGUUCCAACACAAUUGUAGCUGAGUUUCAGAUACGGUAUUUUCUCAUAGUGUAAACUCAGGCAGAUGAAUAGCUGGAGAGUGGGUGGAUGGAUGGGUGAGUAUAUGGGUAGAUAAAUGGAUGAGUGGAUGGGUGGGUUAGGUGGGUAAGUAGCUAGGUGGAUGGGUGGGUGGAUACAUGGAUGAGUGGAUGGGUGGAUUGGUGGGUGAGUGGAUAGGUGAAUGGAUGAUAGGUGGUGGAUGGUUGAGUGGGUGGCUCUUGCGGUCGCACUAGUGUGGAAUUCUCGGGUGUCAAGG
B12: ENSMUSG00000029636.407|Wasf3 (ssRNA)
RNA: GGGAGUUCUACAGUCCGACGAUCGCUUCGAUAUCCGCAUGCUAAUACGGUAUUUUCUCAUAGUGUAAACUCAGGCAGAUGAAUAGCUGGAGAGUGGGUGGAUGGAUGGGUGAGUAUAUGGGUAGAUAAAUGGAUGAGUGGAUGGGUGGGUUAGGUGGGUAAGUAGCUAGGUGGAUGGGUGGGUGGAUACAUGGAUGAGUGGAUGGGUGGAUUGGUGGGUGAGUGGAUAGGUGAAUGGAUGAUAGGUGGUGGAUGGUUGAGUGGGUGGAUUCAUGAUGGAUGGAUGGAUGGAUGGAUGGAUGGACUCUUGCGGUCGCACUAGUGUGGAAUUCUCGGGUGUCAAGG
B13: ENSMUSG00000029636.395|Wasf3|50:54 (ssRNA)
RNA: GGGAGUUCUACAGUCCGACGAUCGCUUCGAUAUCCGCAUGCUAAAUCUACAGAUCGCAAGGUUGUUUUAUAUUAUCCCCUUAUAGUGUUCCAACACAAUUGUAGCUGAGUUUCAGAUACGGUAUUUUCUCAUAGUGUAAACUCAGGCAGAUGAAUAGCUGGAGAGUGGGUGGAUGGAUGGGUGAGUAUAUGGGUAGAUAAAUGGAUGAGUGGAUGGGUGGGUUAGGUGGGUAAGUAGCUAGGUGGAUGGGUGGGUGGAUACAUGGAUGAGUGGAUGGGUGGAUUGGUGGGUGAGUGGAUAGGUCUCUUGCGGUCGCACUAGUGUGGAAUUCUCGGGUGUCAAGG
B14: ENSMUSG00000029636.397|Wasf3 (ssRNA)
RNA: GGGAGUUCUACAGUCCGACGAUCGCUUCGAUAUCCGCAUGCUAGCAAGGUUGUUUUAUAUUAUCCCCUUAUAGUGUUCCAUGUGUAUUGUAGCUGAGUUUCAGAUACGGUAUUUUCUCAUAGUGUAAACUCAGGCAGAUGAAUAGCUGGAGAGUGGGUGGAUGGAUGGGUGAGUAUAUGGGUAGAUAAAUGGAUGAGUGGAUGGGUGGGUUAGGUGGGUAAGUAGCUAGGUGGAUGGGUGGGUGGAUACAUGGAUGAGUGGAUGGGUGGAUUGGUGGGUGAGUGGAUAGGUGAAUGGAUGAUACUCUUGCGGUCGCACUAGUGUGGAAUUCUCGGGUGUCAAGG
B15: ENSMUSG00000029636.408|Wasf3 (ssRNA)
RNA: GGGAGUUCUACAGUCCGACGAUCGCUUCGAUAUCCGCAUGCUAUAUUUUCUCAUAGUGUAAACUCAGGCAGAUGAAUAGCUGGAGAGUGGGUGGAUGGAUGGGUGAGUAUAUGGGUAGAUAAAUGGAUGAGUGGAUGGGUGGGUUAGGUGGGUAAGUAGCUAGGUGGAUGGGUGGGUGGAUACAUGGAUGAGUGGAUGGGUGGAUUGGUGGGUGAGUGGAUAGGUGAAUGGAUGAUAGGUGGUGGAUGGUUGAGUGGGUGGAUUCAUGAUGGAUGGAUGGAUGGAUGGAUGGAUGGAUGGAUGCUCUUGCGGUCGCACUAGUGUGGAAUUCUCGGGUGUCAAGG

Biological target: TDP-43 (Homo sapiens, UniProt Q13148 1-414)
Sequence (Q13148 whole entry): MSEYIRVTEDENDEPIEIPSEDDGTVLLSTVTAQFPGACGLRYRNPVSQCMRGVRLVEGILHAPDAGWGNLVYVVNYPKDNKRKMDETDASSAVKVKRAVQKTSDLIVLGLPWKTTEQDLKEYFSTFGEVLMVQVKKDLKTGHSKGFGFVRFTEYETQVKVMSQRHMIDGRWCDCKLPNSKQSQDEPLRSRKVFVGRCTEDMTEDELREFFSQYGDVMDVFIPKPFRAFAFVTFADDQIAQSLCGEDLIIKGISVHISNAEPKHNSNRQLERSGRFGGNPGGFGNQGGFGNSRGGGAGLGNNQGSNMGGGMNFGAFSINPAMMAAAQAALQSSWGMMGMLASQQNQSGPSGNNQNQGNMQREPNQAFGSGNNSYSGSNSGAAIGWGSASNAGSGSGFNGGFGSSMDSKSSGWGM
Assay: RNA Bind-n-Seq with designed 260-mer pool; 25 mM Tris-HCl, 150 mM KCl, 3 mM MgCl2, BSA (printed 500 mg/mL), 20 units/mL SUPERase IN; pH not stated; 500 nM RNA pool, 1 h, 4 C; TDP-43 5, 50, 500 nM; high values mean tight binding
Conditions: protein: recombinant; tags: SBP (GST cleaved off with PreScission; pGEX-GST-SBP)
In short: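 An in vitro-transcribed pool of 260-nt 3′ UTR oligos (500 nM) was incubated for 1 h at 4 °C with recombinant SBP-tagged TDP-43 at 5, 50 or 500 nM held on streptavidin beads. The buffer contained 25 mM Tris-HCl, 150 mM KCl, 3 mM MgCl2, BSA and SUPERase IN. Biotin-eluted bound RNA was sequenced, and binding, R, is each oligo's normalized read abundance in the bound sample over that in input.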

| Binder | binding signal |
| --- | --- |
| B1 | 0.502 R (bound/input frequency ratio) |
| B2 | 0.412 R (bound/input frequency ratio) |
| B3 | 1.56 R (bound/input frequency ratio) |
| B4 | 15.4 R (bound/input frequency ratio) |
| B5 | 6.94 R (bound/input frequency ratio) |
| B6 | 2.97 R (bound/input frequency ratio) |
| B7 | 4.14 R (bound/input frequency ratio) |
| B8 | 6.38 R (bound/input frequency ratio) |
| B9 | 7.25 R (bound/input frequency ratio) |
| B10 | 2.19 R (bound/input frequency ratio) |
| B11 | 4.07 R (bound/input frequency ratio) |
| B12 | 3.52 R (bound/input frequency ratio) |
| B13 | 4.72 R (bound/input frequency ratio) |
| B14 | 4.09 R (bound/input frequency ratio) |
| B15 | 20.3 R (bound/input frequency ratio) |

From publication PMC12864922, “TDP-43 directly inhibits mRNA accumulation in neurites through modulation of mRNA stability”
